According to PubChem BioAssay AID1224921 (Broad Institute, 2016):
The whole screen tested about 1,400 compounds, of which about 350 (25%) were called active. Not shown: some 2% with an inconclusive outcome. How the calls were made is not given here. The list is a sample of the results. Measured potencies and affinities stand elsewhere.

assay: C. difficile growth inhibition, confirmation, 4-point retest (AID 1224921); settings: Clostridioides difficile clinical isolate growth, OD600, 24 h, active compounds read low; at 30 µM unless noted;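 further: plate controls were DMSO wells for no effect and levofloxacin 16 µg/mL wells for full effect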

Max activity, inactive:
CNC[C@@H]1Oc2cc(C#CCC3CCCC3)ccc2S(=O)(=O)N([C@H](C)CO)C[C@H]1C 18.8% [at 8 µM]
CCS(=O)(=O)Nc1ccc2c(c1)C(=O)N(C)C[C@H](OC)[C@H](C)CN(C)[C@H](C)CO2 -7.51% [at 1.95 µM]
CCCC#Cc1ccc2c(c1)O[C@H](CN(C)Cc1ccncc1)[C@@H](C)CN([C@@H](C)CO)S2(=O)=O 18.4%
CO[C@@H]1CN(C)C(=O)c2ccc(NC(=O)C3CCC3)cc2OC[C@@H](C)N(S(=O)(=O)c2ccc(Cl)cc2)C[C@H]1C -9.7% [at 2.1 µM]
C[C@H](CO)N1C[C@H](C)[C@@H](CN(C)C(=O)Nc2ccc3c(c2)OCO3)Oc2cc(C#Cc3cccnc3)ccc2S1(=O)=O -15.3% [at 8 µM]
CN(C)C(=O)C[C@@H]1CC[C@H](NC(=O)c2ccc(F)cc2)[C@H](CO)O1 -7.24% [at 1.95 µM]
O=C(N[C@H]1CC[C@@H](CCNS(=O)(=O)Cc2ccccc2)O[C@@H]1CO)c1ccc2c(c1)OCO2 16.7%
C[C@@H](NC(=O)C[C@@H]1C=C[C@@H](NC(=O)C2CCC2)[C@H](CO)O1)c1ccccc1 -14.9%
COc1ccc(C(=O)Nc2ccc3c(c2)OC[C@@H](C)N(C(=O)C2CC2)C[C@@H](C)[C@H](OC)CN(C)C3=O)cc1 3.99% [at 35 µM]
CO[C@H]1CN(C)C(=O)c2ccc(NC(=O)c3ccccc3F)cc2OC[C@H](C)N(CC2CC2)C[C@H]1C -14.6% [at 1.95 µM]
C[C@@H]1CN([C@@H](C)CO)C(=O)Cc2cc(NS(C)(=O)=O)ccc2O[C@@H]1CN(C)Cc1ccc(-c2ccccc2)cc1 21.7%
CNC[C@@H]1Oc2cc(-c3ccccc3F)ccc2S(=O)(=O)N([C@H](C)CO)C[C@H]1C 24.6%
O=C(Cc1ccncc1)NCC[C@H]1CC[C@H](NC(=O)C2CCC2)[C@H](CO)O1 -8.69% [at 1.95 µM]
CN(C)C(=O)C[C@@H]1CC[C@H](NC(=O)c2ccc(F)cc2)[C@@H](CO)O1 5.78% [at 8 µM]
O=C(Cc1ccncc1)NCC[C@H]1CC[C@H](NC(=O)C2CCC2)[C@@H](CO)O1 -8.1% [at 35 µM]
O=C(Cc1ccncc1)NCC[C@@H]1CC[C@H](NC(=O)C2CCC2)[C@@H](CO)O1 -11.9% [at 0.5 µM]
COc1ccc(-c2ccc3c(c2)O[C@H](CN(C)Cc2cccnc2)[C@@H](C)CN([C@H](C)CO)S3(=O)=O)cc1 25.8%
C[C@@H]1CN([C@H](C)CO)C(=O)Cc2cc(NC(=O)c3ccncc3)ccc2O[C@H]1CN(C)Cc1ccc(Cl)c(Cl)c1 5.9% [at 35 µM]
O=C(N[C@@H]1C=C[C@H](CC(=O)N2CCOCC2)O[C@@H]1CO)c1cccc(F)c1 9.1% [at 8 µM]
CCCC(=O)Nc1ccc2c(c1)C(=O)N(C)C[C@H](OC)[C@@H](C)CN(CC1CCOCC1)[C@H](C)CO2 -10.3%
O=C(C[C@H]1C[C@H]2c3cc(NS(=O)(=O)c4ccc(F)cc4)ccc3O[C@H]2[C@H](CO)O1)NCc1ccc(-c2ccccc2)cc1 -6.35% [at 1.95 µM]
COCC(=O)N1[C@@H]2c3ccc(-c4ccncc4)c(=O)n3C[C@@H]2[C@@H](CO)[C@@H]1C(=O)Nc1ccccc1 -4.68% [at 0.5 µM]
C[C@H](NC(=O)C[C@@H]1C[C@@H]2c3cc(NC(=O)NC4CCCCC4)ccc3O[C@@H]2[C@H](CO)O1)c1ccccc1 -12.5% [at 1.95 µM]
C[C@H](CO)N1C[C@H](C)[C@@H](CN(C)Cc2ccc(C(F)(F)F)cc2)Oc2ccc(N(C)C)cc2CC1=O 14% [at 8 µM]
C[C@H](CO)N1C[C@H](C)[C@@H](CN(C)Cc2ccccc2)Oc2ccc(N(C)C)cc2CC1=O 18.1%
C[C@@H]1CN([C@@H](C)CO)C(=O)Cc2cc(N(C)C)ccc2O[C@@H]1CN(C)Cc1ccc(Oc2ccccc2)cc1 32.7%
C[C@@H]1CN([C@H](C)CO)C(=O)Cc2cc(N(C)C)ccc2O[C@@H]1CN(C)Cc1ccc(Oc2ccccc2)cc1 27.6% [at 35 µM]
C[C@@H]1CN([C@@H](C)CO)C(=O)Cc2cc(NC(=O)C3CC3)ccc2O[C@@H]1CN(C)Cc1ccc(Oc2ccccc2)cc1 32.9%
C[C@@H]1CN([C@H](C)CO)C(=O)Cc2cc(N(C)C)ccc2O[C@@H]1CN(C)Cc1ccc(-c2ccccc2)cc1 13.4% [at 8 µM]
C[C@@H]1CN([C@H](C)CO)S(=O)(=O)c2ccc(C#Cc3ccccc3)cc2O[C@H]1CN(C)C(=O)Nc1ccccc1 8.1% [at 8 µM]
C[C@H](CO)N1C[C@H](C)[C@@H](CN(C)CC2CC2)Oc2cc(-c3ccc(F)cc3)ccc2S1(=O)=O 38%
CCCC#Cc1ccc([C@H]2[C@@H](CO)N(C(=O)C3CCCCC3)[C@H]2C#N)cc1 25.3% [at 8 µM]
N#C[C@H]1[C@@H](c2ccc(C#CC3CCCC3)cc2)[C@@H](CO)N1S(=O)(=O)Cc1ccccc1 29.9% [at 8 µM]
N#C[C@H]1[C@@H](c2ccc(C#CC3CCCCC3)cc2)[C@@H](CO)N1S(=O)(=O)c1ccccc1 31.9% [at 8 µM]
CN(C)CC(=O)N1[C@@H](C#N)[C@H](c2ccc(C#CC3CCCCC3)cc2)[C@@H]1CO 22.7% [at 8 µM]
Cc1ccccc1S(=O)(=O)N1[C@H](C#N)[C@@H](c2ccc(C#CC3CC3)cc2)[C@@H]1CO 26.6% [at 7.5 µM]
CN(C)CC(=O)N1[C@H](C#N)[C@H](c2ccc(C#CC3CCCCC3)cc2)[C@@H]1CO 14.2% [at 8 µM]
CCCC(=O)Nc1ccc2c(c1)C(=O)N(C)C[C@@H](OC)[C@H](C)CN(CC1CCOCC1)[C@H](C)CO2 -10.1%
